Reference: PubChem BioAssay (Tox21)
Values without a mark were called inactive. Inconclusive results are not listed. Where a call stands in place of a potency, no number is given. The source made the active and inactive calls. Unless noted, the call rests on the fitted dose curve; in most records, active means well fitted curve in the direction sought with a large enough effect in the repeat runs; inconclusive means weak or mixed curves; inactive means flat fitted curve, though single readings scatter.

Tests used:
[1] = qHTS assay to test for compound auto fluorescence at 535 nm (green) in HEK293 cells (AID 720680)
[2] = qHTS assay to test for compound auto fluorescence at 460 nm (blue) in HEK293 cell free culture (AID 720681)
How it was run: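 Compounds were added to cell-free DMEM with 10% FBS and fluorescence read directly. The blue channel used 405 nm excitation and 460 nm emission, with triamterene as the reference fluorophore.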

[3] = qHTS assay to test for compound auto fluorescence at 535 nm (green) in HEK293 cell free culture (AID 720682)
How it was run: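 Compounds were pin-transferred into cell-free DMEM with 10% FBS, and green fluorescence was read at excitation 485 nm and emission 535 nm. Intensities were expressed as fluorescein-equivalent values.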

[4] = qHTS assay to test for compound auto fluorescence at 590 nm (red) in HEK293 cell free culture (AID 720683)
How it was run: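 Cell-free wells of DMEM with 10% FBS received compound, and intrinsic fluorescence was read at excitation/emission 540/590 nm. Values expressed as equivalence to Rose Bengal sodium.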

[5] = qHTS assay to test for compound auto fluorescence at 590 nm (red) in HepG2 cell free culture (AID 720684)
How it was run: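 Compound was pinned into wells holding MEM with 10% FBS and no cells, and red fluorescence was read at Ex/Em 540/590 nm. Signal is expressed as auto fluorescence equivalency relative to Rose Bengal sodium.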

[6] = qHTS assay to test for compound auto fluorescence at 460 nm (blue) in HepG2 cell free culture (AID 720685)
How it was run: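 Compound (23 nL) or DMSO pinned into cell-free MEM with 10% FBS; blue fluorescence read at 405/460 nm excitation/emission, expressed as auto-fluorescence equivalency to triamterene.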

[7] = qHTS assay to test for compound auto fluorescence at 535 nm (green) in HepG2 cell free culture (AID 720686)
[8] = qHTS assay to test for compound auto fluorescence at 460 nm (blue) in HepG2 cells (AID 720687)
How it was run: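 HepG2 cells in MEM with 10% FBS, attached overnight at 37 C, were exposed to compound or DMSO for 1 hr at 37 C, 5% CO2. Blue fluorescence was read at 405/460 nm, with triamterene as reference fluorophore.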

[9] = target: Glucocorticoid receptor (Homo sapiens) (UniProt P04150); assay: qHTS assay to identify small molecule agonists of the glucocorticoid receptor (GR) signaling pathway (AID 720691; active means well fitted activation curve with a large enough effect in the signal ratio in the repeat runs, not every such curve was filed as active; the % refers to the signal ratio)
How it was run: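 Fluorescence intensity from LiveBLAzer B/G FRET substrate (2 h, room temperature) reports beta-lactamase expression driven by the glucocorticoid response element in GR-bla HeLa cells after 18 h compound exposure at 37 C.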

[10] = target: Glucocorticoid receptor (Homo sapiens) (UniProt P04150); assay: qHTS assay to identify small molecule antagonists of the glucocorticoid receptor (GR) signaling pathway (AID 720692; active means well fitted inhibition curve with a large enough effect in the signal ratio in the repeat runs, not every such curve was filed as active; the % refers to the signal ratio; further: potency means the concentration at half of the fitted maximal effect)
How it was run: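 HeLa GR-bla cells; cmpd + dex 5 nM final, 18 h 37 C; LiveBLAzer B/G FRET substrate 2 h RT; fluorescence intensity read. Antagonist mode, qHTS.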

Chain of Glucocorticoid receptor (Homo sapiens) (P04150 whole entry, looked up): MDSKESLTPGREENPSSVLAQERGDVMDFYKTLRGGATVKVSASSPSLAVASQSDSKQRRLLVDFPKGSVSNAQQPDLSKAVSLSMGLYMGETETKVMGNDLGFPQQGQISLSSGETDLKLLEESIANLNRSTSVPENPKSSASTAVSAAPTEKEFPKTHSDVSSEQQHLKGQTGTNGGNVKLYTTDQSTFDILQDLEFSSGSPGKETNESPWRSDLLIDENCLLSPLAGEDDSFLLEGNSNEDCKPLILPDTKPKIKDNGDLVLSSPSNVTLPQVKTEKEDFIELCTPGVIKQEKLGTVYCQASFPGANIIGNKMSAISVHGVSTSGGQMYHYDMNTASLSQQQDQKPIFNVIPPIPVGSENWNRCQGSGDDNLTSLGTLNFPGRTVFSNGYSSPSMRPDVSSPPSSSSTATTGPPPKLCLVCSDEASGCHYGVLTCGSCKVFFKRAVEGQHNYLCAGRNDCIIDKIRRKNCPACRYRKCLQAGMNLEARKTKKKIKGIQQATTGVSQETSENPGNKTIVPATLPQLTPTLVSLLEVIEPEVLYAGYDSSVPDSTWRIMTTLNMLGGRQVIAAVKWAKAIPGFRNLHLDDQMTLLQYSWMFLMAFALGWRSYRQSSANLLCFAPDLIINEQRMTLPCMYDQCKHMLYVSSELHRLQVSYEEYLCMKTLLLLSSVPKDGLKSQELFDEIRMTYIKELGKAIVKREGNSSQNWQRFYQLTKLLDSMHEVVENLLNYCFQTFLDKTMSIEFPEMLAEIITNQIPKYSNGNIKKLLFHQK

SMILES	outcome [1]	outcome [2]	outcome [3]	outcome [4]	outcome [5]	outcome [6]	outcome [7]	outcome [8]	Potency [9]	Potency [10]
NCCc1cnc[nH]1	inactive	inactive	inactive	inactive	inactive	inactive	inactive	inactive		
CC(C)(O)C#CC(C)(C)O	inactive	inactive	inactive	inactive	inactive	inactive	inactive	inactive		
CCC(C)C1CCCCC1=O (centres undefined)	inactive	inactive	inactive	inactive	inactive	inactive	inactive	inactive		
COc1cc(C(=O)N2CCCCCCC2)cc(OC)c1OC	inactive	inactive	inactive	inactive	inactive	inactive	inactive	inactive		
CC(=O)c1ccccc1O	inactive	inactive	inactive	inactive	inactive	inactive	inactive	inactive		
C[C@@H]1CCN(C(=O)[C@H](CCCN=C(N)N)NS(=O)(=O)c2cccc3c2NC[C@H](C)C3)[C@@H](C(=O)O)C1	inactive	inactive	inactive	inactive	inactive	inactive	inactive	inactive		
O=C(CCCN1CCN(c2ccccn2)CC1)c1ccc(F)cc1	inactive	inactive	inactive	inactive	inactive	inactive	inactive	inactive		
COC(=O)c1cc(C(=O)OC)cc(S(=O)(=O)O)c1	inactive	inactive	inactive	inactive	inactive	inactive	inactive	inactive		
CC(C)NC(=O)NC(C)C	inactive	inactive	inactive	inactive	inactive	inactive	inactive	inactive		
C=C[Si](OC(=C)C)(OC(=C)C)OC(=C)C	inactive	inactive	inactive	inactive	inactive	inactive	inactive	inactive		
CN1CCCC1	inactive	inactive	inactive	inactive	inactive	inactive	inactive	inactive		
CCOc1ccc(C(=O)OCCN(CC)CC)cc1	inactive	inactive	inactive	inactive	inactive	inactive	inactive	inactive		
CCCN1CCCC[C@H]1C(=O)Nc1c(C)cccc1C	inactive	inactive	inactive	inactive	inactive	inactive	inactive	inactive		
OC[C@]1(O)OC[C@@H](O)[C@H](O)[C@@H]1O	inactive	inactive	inactive	inactive	inactive	inactive	inactive	inactive		
CC(=O)N(CC(O)CO)c1c(I)c(C(=O)NCCO)c(I)c(C(=O)NCC(O)CO)c1I (centres undefined)	inactive	inactive	inactive	inactive	inactive	inactive	inactive	inactive		
COc1c(N2C[C@@H]3CCCN[C@@H]3C2)c(F)cc2c(=O)c(C(=O)O)cn(C3CC3)c12	inactive	inactive	inactive	inactive	inactive	inactive	inactive	inactive		
Nc1cc(=O)[nH]c(N)n1	inactive	inactive	inactive	inactive	inactive	inactive	inactive	inactive		
O=c1n(CCO)c(=O)n(CCO)c(=O)n1CCO	inactive	inactive	inactive	inactive	inactive	inactive	inactive	inactive		
CC(C(=O)O)c1ccc(CC2CCCC2=O)cc1 (centres undefined)	inactive	inactive	inactive	inactive	inactive	inactive	inactive	inactive		

SMILES	outcome [1]	outcome [2]	outcome [3]	outcome [4]	outcome [5]	outcome [6]	outcome [7]	outcome [8]	Potency [9]	Potency [10]
CCn1ccnc1CC1COc2ccccc2O1 (centres undefined)	inactive	inactive	inactive	inactive	inactive	inactive	inactive	inactive		
CCN1CCC[C@H]1CNC(=O)c1c(O)c(Cl)cc(Cl)c1OC	inactive	inactive	inactive	inactive	inactive	inactive	inactive	inactive		
CC(C)(C)NCCNC(C)(C)C	inactive	inactive	inactive	inactive	inactive	inactive	inactive	inactive		
Cc1ccc(=O)n(-c2ccccc2)c1	inactive	inactive	inactive	inactive	inactive	inactive	inactive	inactive		
CCC=O	inactive	inactive	inactive	inactive	inactive	inactive	inactive	inactive		
N=C(N)c1ccc2cc(OC(=O)c3ccc(N=C(N)N)cc3)ccc2c1	inactive	inactive	inactive	inactive	inactive	inactive	inactive	inactive		
CCc1nccnc1CC	inactive	inactive	inactive	inactive	inactive	inactive	inactive	inactive		
CC[N+](C)(C)c1cccc(O)c1	inactive	inactive	inactive	inactive	inactive	inactive	inactive	inactive		
Nc1ccccc1S(=O)(=O)O	inactive	inactive	inactive	inactive	inactive	inactive	inactive	inactive		
C[C@](N)(Cc1ccc(O)cc1)C(=O)O	inactive	inactive	inactive	inactive	inactive	inactive	inactive	inactive		
O=C1NC(=O)[C@@]2(CCOc3ccc(F)cc32)N1	inactive	inactive	inactive	inactive	inactive	inactive	inactive	inactive		
C=C1CC[C@H]2C[C@@H]1C2(C)C	inactive	inactive	inactive	inactive	inactive	inactive	inactive	inactive		
CCCCCCCCS(=O)(=O)Cl	inactive	inactive	inactive	inactive	inactive	inactive	inactive	inactive		
C/C=C(\C)C#N	inactive	inactive	inactive	inactive	inactive	inactive	inactive	inactive		
CC(=O)OCC(=O)[C@@]1(O)CC[C@H]2[C@@H]3CCC4=CC(=O)CC[C@]4(C)[C@H]3C(=O)C[C@@]21C	inactive	inactive	inactive	inactive	inactive	inactive	inactive	inactive		
NS(=O)(=O)c1ccccc1Cl	inactive	inactive	inactive	inactive	inactive	inactive	inactive	inactive		
N=C(N)c1ccccc1	inactive	inactive	inactive	inactive	inactive	inactive	inactive			
c1ccc(CC2=NCCN2)cc1	inactive	inactive	inactive	inactive	inactive	inactive	inactive	inactive		
O=C(O)CNC(=O)c1ccc([N+](=O)[O-])cc1	inactive	inactive	inactive	inactive	inactive	inactive	inactive	inactive		

SMILES	outcome [1]	outcome [2]	outcome [3]	outcome [4]	outcome [5]	outcome [6]	outcome [7]	outcome [8]	Potency [9]	Potency [10]
CCCC(=O)O[C@]1(C(=O)CO)CC[C@H]2[C@@H]3CCC4=CC(=O)CC[C@]4(C)[C@H]3[C@@H](O)C[C@@]21C	inactive	inactive	inactive	inactive	inactive	inactive	inactive	inactive		
CCN(Cc1ccncc1)C(=O)C(CO)c1ccccc1 (centres undefined)	inactive	inactive	inactive	inactive	inactive	inactive	inactive	inactive	inactive	
CCCCC(CC)COC(=O)c1ccccc1O (centres undefined)	inactive	inactive	inactive	inactive	inactive	inactive	inactive	inactive	inactive	inactive
CCCCNC(=O)NCCCC	inactive	inactive	inactive	inactive	inactive	inactive	inactive	inactive	inactive	inactive
CCN(CC)CCOCCOC(=O)C1(c2ccccc2)CCCC1	inactive	inactive	inactive	inactive	inactive	inactive	inactive	inactive	inactive	
CCCCCCCCCCCCCCCCC	inactive	inactive	inactive	inactive	inactive	inactive	inactive	inactive	inactive	inactive
C=CCOCC(CC)(CO)COCC=C	inactive	inactive	inactive	inactive	inactive	inactive	inactive	inactive	inactive	
O=C1CCCN1C1CCCCC1	inactive	inactive	inactive	inactive	inactive	inactive	inactive	inactive	inactive	
CC(C)(C)c1ccc(O)c(O)c1	inactive	inactive	inactive	inactive	inactive	inactive	inactive	inactive	inactive	50.9 µM (active)
C1CN(CCOCCN2CCOCC2)CCO1	inactive	inactive	inactive	inactive	inactive	inactive	inactive	inactive	inactive	inactive
CN1CCN(c2cc3c(cc2F)c(=O)c(C(=O)O)cn3-c2ccc(F)cc2)CC1	inactive	inactive	inactive	inactive	inactive	inactive	inactive	inactive	inactive	
C1OCOCO1	inactive	inactive	inactive	inactive	inactive	inactive	inactive	inactive	inactive	inactive
COC(=O)CCSCCC(=O)OC	inactive	inactive	inactive	inactive	inactive	inactive	inactive	inactive		
COC(=O)c1c(Cl)c(Cl)c(C(=O)OC)c(Cl)c1Cl	inactive	inactive	inactive	inactive	inactive	inactive	inactive	inactive	inactive	inactive
C=CCCCCCCCCC=O	inactive	inactive	inactive	inactive	inactive	inactive	inactive	inactive	inactive	inactive
Cc1cc(O)cc2c1O[C@](C)(CCC[C@H](C)CCC[C@H](C)CCCC(C)C)CC2	inactive	inactive	inactive	inactive	inactive	inactive	inactive	inactive	inactive	
C[N+](C)(C)CCCCCC[N+](C)(C)C	inactive	inactive	inactive	inactive	inactive	inactive	inactive	inactive		
CCN1CCC[C@H]1CNC(=O)c1cc(S(N)(=O)=O)ccc1OC	inactive	inactive	inactive	inactive	inactive	inactive	inactive	inactive	inactive	
CC1(C)CO[C@@H](CC(=O)O)CN1	inactive	inactive	inactive	inactive	inactive	inactive	inactive	inactive	inactive	
